Measured potencies and affinities stand elsewhere. Results filed as inconclusive are left out. The source made the active and inactive calls. How the calls were made is not given here.
assay: THP-1 cell cytotoxicity, cytotoxicity control, set 5 (AID 588443); conditions: THP-1 cell viability, cytotoxicity CC50; series mostly up to 100 µM; viability: at the top concentration

Compound | viability
CCOC(=O)CSc1ncnc2c1cnn2-c1ccccc1 | 94% (inactive)
COc1ccc(N2CCN(C(=O)c3ccc(CNc4c(N5CCOCC5)c(=O)c4=O)cc3)CC2)cc1 | 86.9% (inactive)
COC(=O)CSc1ncnc2c1cnn2-c1ccc(C)cc1C | 104% (inactive)
CCOC(=O)CSc1ncnc2c1cnn2-c1ccc(C)cc1C | 100% (inactive)

Source: PubChem BioAssay AID588443 (Southern Research Specialized Biocontainment Screening …, 2011)
